Experimental findings from PubChem BioAssay (NCATS) are described below.

The subject of experiment [1] is Zika virus NS2B-NS3 protease. Briefly: Primary screen GU AMC qHTS for Zika virus inhibitors (AID 1347154). Also: nearly all actives have a fitted effect of over 70% in size. Also: potency is read from the fitted curve at half-maximal effect.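 As to activity change, negative = inhibition: 0% = no-inhibitor control and -100% = no-enzyme control.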 The procedure, abridged: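 Unlinked Zika NS2B hydrophilic domain–NS3 protease complex at 25 nM in 10 mM Tris-HCl pH 8.0, 0.01% Tween 20, with an AMC peptide substrate. Fluorescence change (340/450 nm) over 15 min at room temperature, normalized to controls, fitted to 4-parameter Hill.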

The nature of experiment [2]: Primary qHTS for small molecule stabilizers of the endoplasmic reticulum resident proteome: Secreted ER Calcium Modulated Protein (SERCaMP) assay (AID 1508630). Also: % is scaled to controls: 0 for no effect and ±100 for the full control effect. Summed up:
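GLuc-SERCaMP-expressing SH-SY5Y cells, pretreated 16 h with compound, are challenged with thapsigargin to empty ER calcium stores; after 4 h, coelenterazine is added directly to the medium and luminescence is imaged.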

Experiment [3] can be described thus: AP1 Signaling Pathway (AID 357; active = well fitted curve in either direction with a large enough effect, not every such curve was filed as active;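 also: ME-180 reporter cells stimulated with EGF at its EC50 level; % is scaled to controls: 0 for no effect and ±100 for the full control effect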). The conditions noted are these: ME-180 AP-1-bla reporter, EGF-induced, beta-lactamase ratio, 5 h. The procedure, abridged:
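A ratiometric CCF4 readout (405 nm excitation; 460 and 530 nm emission) quantified AP-1-driven beta-lactamase in ME-180 cells after 5 h with compound and EC50 EGF; AC50 values were derived for activators and inhibitors.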

Experiment [4] addresses Cytochrome P450 1A2 (Homo sapiens) (UniProt P05177). Nature of the experiment: p450-cyp1a2 (AID 410; calls by dose curve; also: potency is read from the fitted curve at half-maximal effect;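 as to activity change, negative = inhibition: -100% = full effect of reference inhibitor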). Summed up: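 Luminescent readout of luciferin formed from Luciferin-ME by human CYP1A2; data normalized against complete inhibition by 57 uM furafylline. Enzyme 20nM, substrate 100uM at Km, 100mM KPO4 buffer, 60 min reaction at room temperature.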
Experiment [5] is described as follows: NFAT Signaling Pathway (AID 444; active = well fitted curve in either direction with a large enough effect, not every such curve was filed as active;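 also: carbachol stimulus at about its EC50 of 1 µM final; % is scaled to controls: 0 for no effect and ±100 for the full control effect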). The conditions noted are these: Jurkat NFAT-bla M1, carbachol, beta-lactamase ratio, 5 h. The procedure, abridged: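 Jurkat cells with NFAT-driven β-lactamase reporter and co-expressed M1 receptor, stimulated with carbachol (final 1 uM, ~EC50), compound titration, 5 h at 37 °C. CCF4 loaded 1 h at RT; 460/530 nm ratio gave %activity and AC50.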

The nature of experiment [6]: Stat Signaling Pathway (AID 446; active = well fitted curve in either direction with a large enough effect, not every such curve was filed as active;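 also: ME-180 cervical cancer cells given 40 pM IL-6 alongside compound; SIE-controlled beta-lactamase reporter measured as 460/530 nm FRET emission ratio; % is scaled to controls: 0 for no effect and ±100 for the full control effect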). Particulars: ME-180 SIE beta-lactamase reporter, IL-6 stimulated, 5 h. Summed up: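 Screening format detects activators and inhibitors alike: ME-180 SIE-bla cells stimulated at 40 pM IL-6 for 5 hrs with compound, then dual-emission beta-lactamase read at 405 nm excitation.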
Experiment [7] has as its target Glucocorticoid receptor (Homo sapiens) (UniProt P04150). Nature of the experiment: GR-GFP Redistribution (AID 450;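 active = compounds whose dose series gives a full or clear partial fitted curve of increased nuclear translocation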; also: potency is read from the fitted curve at half-maximal effect). Particulars: U2OS GR-GFP nuclear translocation, laser cytometry, 2 h.
For experiment [8] the target is unchanged. Briefly: GR-EFC Redistribution (AID 451; calls by dose curve; also: potency is read from the fitted curve at half-maximal effect). Particulars: CHO-K1 GR-EFC translocation, beta-gal luminescence, 2 h. Summed up: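 CHO-K1 cells expressing nuclear EA and GR-ED fragments of b-gal; compounds titrated up to 46 uM final, 2 h at 37 C. GR nuclear translocation read as complemented b-gal luminescence after 1 h RT detection.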
For experiment [9], the target named is Mitogen-activated protein kinase 10 (Mus musculus) (UniProt Q61831). Briefly: JNK3 AlphaScreen Assay (AID 530; active = well fitted curve in either direction with a large enough effect, not every such curve was filed as active). The procedure, abridged:
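Pre-activated (IL-1β/TNFα) JNK3 in HepG2 lysates phosphorylates biotin-GST-cJun(1-79), 10 uM ATP; anti-phospho-cJun(Ser73) AlphaScreen read at room temperature, pH 7.6 Tris buffer. Compounds pre-incubated 15 min as titrations.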

Experiment [10] addresses 3',5'-cyclic-AMP phosphodiesterase 4B (Homo sapiens) (UniProt Q07343). Briefly: qHTS Assay for Inhibitors of PDE-IV (AID 607; active = well fitted activation curve with a large enough effect in the main read-out, with a control signal flat, not every such curve was filed as active; also: % of control where 0% means no effect). Summed up: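 The readout is membrane depolarisation from a cAMP-sensing CNG channel, detected with a potential dye at ex 535/em 590. Cells were HEK293-derived (endogenous PDE-IV) at 1000 cells/well, titrated up to 22.9 uM final.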
A short description of experiment [11]: qHTS Assay for Identification of Small Molecule Agonists for Thrombopoietin (TPO) Signaling Pathway (AID 917). Also: % is scaled to controls: 0 for no effect and ±100 for the full control effect. Summed up:
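Luminescence from a Glycoprotein IIb promoter–driven luciferase reporter served as read-out in murine Ba/F3 cells carrying the human TPO receptor. Cells, deprived of IL-3 overnight, received compounds with 26 pM TPO and were incubated 24 hrs at 37 C.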

In experiment [12] the target is Pyruvate kinase (Leishmania mexicana) (UniProt Q27686). Briefly: qHTS Validation Assay for Inhibitors of Leishmania Mexicana Pyruvate Kinase (AID 945).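 Also: 0% = DMSO only neutral control wells.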 The procedure, abridged:
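Read-out: luminescence from PKLight stop/detection reagent, data normalized to DMSO. Reaction: 0.2 nM E451W LmPYK, 0.5 mM PEP, 0.1 mM ADP, pH 7.2, 1 h room temperature.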

Experiment [13] deals with Pyruvate kinase PKM (Homo sapiens) (UniProt P14618). Briefly: qHTS Assay for Activators of Human Muscle Pyruvate Kinase (AID 954; active = well fitted curve in the direction sought with a large enough effect, not every such curve was filed as active;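 also: 0% = uninhibited enzyme and -100% = no enzyme or full thiadiazolimine inhibition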). Summed up:
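Reaction: 0.1 nM purified PKM2 with 0.5 mM phosphoenolpyruvate and 0.1 mM ADP, room temperature, 1 h. Readout: luciferase-based ATP luminescence after stop reagent. Activators judged against a 0.3 nM enzyme column.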

For experiment [14], the target named is alpha-glucosidase (Oryza sativa, rice) (UniProt Q653V4). Nature of the experiment: Counterscreen for Glucocerebrosidase Inhibitors: qHTS Assay for Rice alpha-Glucosidase at pH 5.0 (AID 997).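 Also: 0% = full activity with enzyme and -100% = basal without enzyme.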 Summed up: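 Rice alpha-glucosidase (4 nM final) with 400 uM 4-methylumbelliferyl-alpha-D-glucopyranoside in citrate buffer pH 5.0, 20 min at room temperature, stopped at pH 10; fluorescence 365/440 nm, compounds 0.7 nM–77 uM, AC50 from Hill fits.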

Experiment [15] can be described thus: qHTS Assay for Lipid Storage Modulators (AID 1519; calls by dose curve). The conditions noted are these: Drosophila S3 cells, BODIPY lipid droplet/cell ratio, laser cytometry, cells loaded with oleic acid. Summed up:
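Cells seeded at 5,000 per well were treated with compounds over a concentration series and loaded with oleic acid (400 uM, as added). Lipid droplet fluorescence (488 nm excitation, 500-530 nm channel) was read by laser-scanning cytometry and normalized to 20 uM Triacsin C.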

Experiment [16] concerns the target Ubiquitin carboxyl-terminal hydrolase 1 (Homo sapiens) (UniProt O94782). Briefly: Inhibitors of USP1/UAF1: Pilot qHTS (AID 504865).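 Also: rhodamine fluorescence freed from ubiquitin-rhodamine substrate followed over time; top concentration of the series differs between compounds; % is scaled to controls: 0 for no effect and ±100 for the full control effect; nearly all actives have a fitted effect of over 35% in size.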 Summed up: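 In 50mM HEPES pH 7.8 containing 0.5mM EDTA, 1mM TCEP, 0.1 mg/ml BSA and 0.01% Tween-20, 1nM USP1/UAF1 is exposed to compound for 15 min, then Ub-Rho (150nM final) is added and fluorescence is read over time.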
Experiment [17] deals with DNA dC->dU-editing enzyme APOBEC-3G (Homo sapiens) (UniProt Q9HC16). Briefly: qHTS for inhibitors of Vif-A3G interactions: Validation (AID 588379). Also: 0% is about no effect. The procedure, abridged: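 HeLa cells stably expressing Vif and A3G-eYFP, 700 cells/well, incubated overnight at 37 deg C, then exposed to compound overnight at 37 deg C. Inhibition of Vif-mediated degradation read as increased yellow fluorescence (Ex 488/Em 500-530) by laser-scanning cytometry.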
Chain of DNA dC->dU-editing enzyme APOBEC-3G (Homo sapiens) (Q9HC16 whole entry, looked up): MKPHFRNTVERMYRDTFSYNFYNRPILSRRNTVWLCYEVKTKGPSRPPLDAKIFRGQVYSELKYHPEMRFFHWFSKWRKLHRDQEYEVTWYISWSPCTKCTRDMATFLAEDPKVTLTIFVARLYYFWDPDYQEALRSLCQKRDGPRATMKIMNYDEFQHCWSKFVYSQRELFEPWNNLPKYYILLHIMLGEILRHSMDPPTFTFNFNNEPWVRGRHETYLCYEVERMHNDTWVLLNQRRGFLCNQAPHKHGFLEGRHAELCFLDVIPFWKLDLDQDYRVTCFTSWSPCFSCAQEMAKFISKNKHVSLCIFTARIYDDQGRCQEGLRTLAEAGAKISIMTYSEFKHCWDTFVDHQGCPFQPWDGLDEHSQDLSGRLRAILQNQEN

Experiment [18] deals with Cytochrome P450 2C9 (Homo sapiens) (UniProt P11712). Nature of the experiment: qHTS Assay for Inhibitors and Substrates of Cytochrome P450 2C9 (AID 883). Also: nearly all actives have a fitted effect of over 60% in size. Also: potency is read from the fitted curve at half-maximal effect. Summed up: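 10nM CYP2C9 + 100uM Luciferin-H (=KM), 25mM KPO4; cpd 10 min 37C; NADPH regen, 60 min 37C; stop/detect with P450 Glo-Buffer 20 min; luminescence. Norm. to 57uM sulphaphenazole as full inhibition.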
Chain of Cytochrome P450 2C9 (Homo sapiens) (P11712 whole entry, looked up): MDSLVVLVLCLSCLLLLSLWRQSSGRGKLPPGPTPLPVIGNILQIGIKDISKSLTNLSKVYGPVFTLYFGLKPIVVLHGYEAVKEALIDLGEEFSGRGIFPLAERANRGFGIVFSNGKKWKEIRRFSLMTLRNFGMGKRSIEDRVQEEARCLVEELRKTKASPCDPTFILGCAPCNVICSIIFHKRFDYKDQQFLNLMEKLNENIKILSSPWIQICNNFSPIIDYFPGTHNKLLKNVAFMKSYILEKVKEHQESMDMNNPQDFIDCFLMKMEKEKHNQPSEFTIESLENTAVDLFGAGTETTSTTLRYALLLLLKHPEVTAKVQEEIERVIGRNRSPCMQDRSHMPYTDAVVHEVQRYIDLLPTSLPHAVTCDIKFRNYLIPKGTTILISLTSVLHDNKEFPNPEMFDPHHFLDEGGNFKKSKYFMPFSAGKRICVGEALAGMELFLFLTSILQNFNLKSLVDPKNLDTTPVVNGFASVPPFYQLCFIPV
Experiment [19] has as its target Cytochrome P450 3A4 (Homo sapiens) (UniProt P08684). Nature of the experiment: qHTS Assay for Activators of Cytochrome P450 3A4 (AID 885). Also: nearly all actives have a fitted effect of over 65% in size. The procedure, abridged:
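Steps: enzyme/substrate mix dispensed; compound added, 10 min RT; NADPH regeneration solution added, 60 min RT; luciferin detection buffer stops reaction; 20 min later luminescence measured.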

Where [20] appears, read: measured here: cell count channel max response.
Where [21] appears, read: measured here: lipid channel max response.

“And” between values parts separate entries of the source, which are not always exact repeats. Equal entries are not always repeated. Results filed as inconclusive are left out. A structure can be active in one record and inactive in another. The source made the active and inactive calls. Unless noted, calls follow the shape of the dose curve; as a rule, active = well fitted curve in the direction sought with a large enough effect; inconclusive = small, poorly fitted or top-dose-only effect, or another doubt; inactive = no such curve, though single readings can be large; an effect the other way counts as inactive or inconclusive. Where a SMILES comes first, the peptide text is derived from it. [ ]: non-standard residue; d: D form. The star is where a group is joined. Fmoc = O=C(OCC1c2ccccc2-c2ccccc21)*; AMC = Cc1cc(=O)oc2cc(N*)ccc12; Cha = N[CH](CC1CCCCC1)C(=O)O

Chain of Cytochrome P450 1A2 (Homo sapiens) (P05177 whole entry, looked up): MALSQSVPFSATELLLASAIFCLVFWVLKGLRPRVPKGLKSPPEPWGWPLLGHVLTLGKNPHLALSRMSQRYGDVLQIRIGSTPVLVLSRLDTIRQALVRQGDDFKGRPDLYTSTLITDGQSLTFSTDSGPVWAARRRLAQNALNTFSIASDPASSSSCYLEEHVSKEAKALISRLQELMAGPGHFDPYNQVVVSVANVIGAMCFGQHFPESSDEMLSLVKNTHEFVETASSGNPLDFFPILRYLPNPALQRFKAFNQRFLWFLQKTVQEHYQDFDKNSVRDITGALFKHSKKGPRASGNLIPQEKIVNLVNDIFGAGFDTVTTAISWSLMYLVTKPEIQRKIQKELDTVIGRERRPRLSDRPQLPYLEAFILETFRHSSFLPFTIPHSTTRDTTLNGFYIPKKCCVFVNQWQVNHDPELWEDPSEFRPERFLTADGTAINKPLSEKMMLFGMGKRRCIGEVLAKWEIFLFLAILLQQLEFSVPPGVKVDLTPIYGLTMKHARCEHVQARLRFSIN
Chain of Pyruvate kinase PKM (Homo sapiens) (P14618 whole entry, looked up): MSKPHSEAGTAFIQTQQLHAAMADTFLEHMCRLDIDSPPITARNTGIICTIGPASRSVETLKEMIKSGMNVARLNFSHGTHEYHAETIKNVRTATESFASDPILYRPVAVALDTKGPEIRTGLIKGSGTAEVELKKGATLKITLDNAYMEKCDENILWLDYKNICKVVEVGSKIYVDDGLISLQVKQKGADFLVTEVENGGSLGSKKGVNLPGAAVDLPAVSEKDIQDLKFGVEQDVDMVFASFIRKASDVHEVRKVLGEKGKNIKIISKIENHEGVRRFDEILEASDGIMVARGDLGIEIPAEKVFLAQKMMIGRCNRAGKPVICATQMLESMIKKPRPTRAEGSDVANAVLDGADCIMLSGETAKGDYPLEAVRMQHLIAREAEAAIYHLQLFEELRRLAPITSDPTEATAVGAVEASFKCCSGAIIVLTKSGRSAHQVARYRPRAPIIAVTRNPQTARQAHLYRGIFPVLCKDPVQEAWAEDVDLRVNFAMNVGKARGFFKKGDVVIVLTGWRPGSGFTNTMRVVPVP
Chain of 3',5'-cyclic-AMP phosphodiesterase 4B (Homo sapiens) (Q07343 whole entry, looked up): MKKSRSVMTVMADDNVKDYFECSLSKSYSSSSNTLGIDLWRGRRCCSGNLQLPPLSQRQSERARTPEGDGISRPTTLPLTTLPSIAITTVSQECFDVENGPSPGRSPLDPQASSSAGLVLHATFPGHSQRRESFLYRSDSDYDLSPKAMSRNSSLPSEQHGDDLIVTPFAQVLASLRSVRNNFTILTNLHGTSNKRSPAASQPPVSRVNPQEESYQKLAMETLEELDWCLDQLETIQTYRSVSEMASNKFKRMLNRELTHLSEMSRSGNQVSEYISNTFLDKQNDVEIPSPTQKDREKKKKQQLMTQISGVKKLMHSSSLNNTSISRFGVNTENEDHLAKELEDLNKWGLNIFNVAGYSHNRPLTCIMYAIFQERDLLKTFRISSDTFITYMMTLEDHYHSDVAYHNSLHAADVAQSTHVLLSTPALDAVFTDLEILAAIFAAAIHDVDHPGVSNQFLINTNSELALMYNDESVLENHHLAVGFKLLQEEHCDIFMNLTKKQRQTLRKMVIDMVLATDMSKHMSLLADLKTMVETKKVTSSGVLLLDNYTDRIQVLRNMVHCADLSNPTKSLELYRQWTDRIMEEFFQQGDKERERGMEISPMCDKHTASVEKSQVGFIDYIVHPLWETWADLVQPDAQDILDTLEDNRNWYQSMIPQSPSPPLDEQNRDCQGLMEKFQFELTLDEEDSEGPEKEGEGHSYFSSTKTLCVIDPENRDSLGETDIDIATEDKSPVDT
Chain of Ubiquitin carboxyl-terminal hydrolase 1 (Homo sapiens) (O94782 whole entry, looked up): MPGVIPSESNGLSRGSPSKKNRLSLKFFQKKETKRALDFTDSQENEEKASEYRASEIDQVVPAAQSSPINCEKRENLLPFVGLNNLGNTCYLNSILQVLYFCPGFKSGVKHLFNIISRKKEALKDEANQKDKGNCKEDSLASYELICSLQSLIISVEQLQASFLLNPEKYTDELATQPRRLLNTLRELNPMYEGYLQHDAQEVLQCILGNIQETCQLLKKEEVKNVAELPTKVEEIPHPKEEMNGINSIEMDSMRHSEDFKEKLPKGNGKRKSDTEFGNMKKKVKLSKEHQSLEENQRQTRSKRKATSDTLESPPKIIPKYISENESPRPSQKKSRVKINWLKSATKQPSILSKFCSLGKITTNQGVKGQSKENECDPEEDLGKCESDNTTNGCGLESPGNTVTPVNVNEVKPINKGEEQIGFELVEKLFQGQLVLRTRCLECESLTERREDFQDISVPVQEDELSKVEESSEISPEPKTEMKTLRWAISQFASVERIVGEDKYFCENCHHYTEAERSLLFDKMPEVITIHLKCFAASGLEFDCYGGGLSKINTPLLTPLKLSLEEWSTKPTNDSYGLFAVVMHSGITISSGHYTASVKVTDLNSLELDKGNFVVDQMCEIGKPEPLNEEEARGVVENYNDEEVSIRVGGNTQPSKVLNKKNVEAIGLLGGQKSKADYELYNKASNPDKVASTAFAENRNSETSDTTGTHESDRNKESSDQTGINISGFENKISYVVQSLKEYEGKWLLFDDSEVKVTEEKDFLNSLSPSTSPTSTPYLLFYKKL
Chain of Glucocorticoid receptor (Homo sapiens) (P04150 whole entry, looked up, the tested form may be a part): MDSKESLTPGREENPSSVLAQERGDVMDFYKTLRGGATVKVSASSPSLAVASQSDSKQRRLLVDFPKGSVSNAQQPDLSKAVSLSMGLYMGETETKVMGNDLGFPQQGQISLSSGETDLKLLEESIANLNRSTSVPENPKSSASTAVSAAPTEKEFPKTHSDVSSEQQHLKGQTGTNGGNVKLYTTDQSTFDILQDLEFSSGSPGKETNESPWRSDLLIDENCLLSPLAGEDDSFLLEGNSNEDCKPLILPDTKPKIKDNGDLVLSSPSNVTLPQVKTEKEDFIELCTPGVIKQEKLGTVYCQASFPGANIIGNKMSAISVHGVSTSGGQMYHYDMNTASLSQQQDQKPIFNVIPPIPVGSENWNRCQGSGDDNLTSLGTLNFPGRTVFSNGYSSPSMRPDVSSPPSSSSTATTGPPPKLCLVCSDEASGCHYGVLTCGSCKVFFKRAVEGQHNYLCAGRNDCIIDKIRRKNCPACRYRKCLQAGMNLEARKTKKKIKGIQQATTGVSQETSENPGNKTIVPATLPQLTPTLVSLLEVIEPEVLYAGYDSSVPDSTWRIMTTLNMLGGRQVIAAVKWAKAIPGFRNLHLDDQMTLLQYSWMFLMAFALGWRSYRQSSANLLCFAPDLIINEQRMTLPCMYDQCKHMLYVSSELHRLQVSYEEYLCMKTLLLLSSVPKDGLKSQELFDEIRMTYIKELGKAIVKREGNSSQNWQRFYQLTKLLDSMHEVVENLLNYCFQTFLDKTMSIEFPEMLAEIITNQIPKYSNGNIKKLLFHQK
Chain of Pyruvate kinase (Leishmania mexicana) (Q27686 2-499 E452W): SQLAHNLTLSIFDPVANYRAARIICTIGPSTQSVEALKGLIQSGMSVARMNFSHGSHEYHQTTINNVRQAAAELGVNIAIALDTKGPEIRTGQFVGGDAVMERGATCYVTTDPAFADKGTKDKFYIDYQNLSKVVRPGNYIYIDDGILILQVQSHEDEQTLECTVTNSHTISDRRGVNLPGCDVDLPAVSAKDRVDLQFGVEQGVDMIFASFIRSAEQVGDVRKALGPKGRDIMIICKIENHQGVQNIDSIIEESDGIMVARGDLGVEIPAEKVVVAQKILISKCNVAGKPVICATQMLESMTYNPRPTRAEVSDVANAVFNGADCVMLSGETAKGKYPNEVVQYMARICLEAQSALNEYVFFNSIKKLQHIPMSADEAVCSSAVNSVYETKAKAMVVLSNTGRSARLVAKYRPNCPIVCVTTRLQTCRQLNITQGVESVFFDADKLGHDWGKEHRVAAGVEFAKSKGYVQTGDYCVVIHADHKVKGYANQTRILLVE

Consider `CCCCCCCCCCC1=C(C)C(=O)C(OC)=C(OC)C1=O`, for which the Potency entry in experiment [1] and in [2] was “inactive” in each case.
For `C[C@@](N)(C(=O)O)c1ccc(C(=O)O)cc1`, the activity change, negative = inhibition in experiment [3] (at 38 µM (top of the series)) was 2.6% (inactive); in [5] (at 38 µM (top of the series)), 6.09% (inactive); in experiment [15] (at 57.5 µM (top of the series)), -1.38% (inactive) and 3.86% (inactive). Also, the Potency result in experiment [4], in experiment [9], in experiment [10], in experiment [11], in [12] and in [16] was “inactive” throughout. In addition, the Potency entry in experiment [17], in experiment [1] and in [2] was “inactive” in each case. Moreover, the activity, negative = inhibition in experiment [6] (at 38 µM (top of the series)) is 4.5% (inactive). Also, the Potency in [7] and in experiment [8] was > 46 µM (inactive) in each case. Moreover, the call in [13] and in experiment [14] was inactive. Besides, the max response was -12.7% and -2.32% in [15] (setting [20]); -13.1% and 2.03% in experiment [15] (setting [21]).
With `S=C(S)O[C@@H]1C[C@@H]2C[C@H]1[C@@H]1CCC[C@H]21`, the activity change, negative = inhibition was 6.71% (inactive) in experiment [3] (at 38 µM (top of the series)), -4.29% (inactive) in experiment [5] (at 38 µM (top of the series)) and -0.164% (inactive) in experiment [15] (at 57.5 µM (top of the series)). Also, the Potency entry in [4], in [9], in [10], in [19], in experiment [11] and in experiment [12] was “inactive” in each case. Moreover, the Potency result in [17], in [1] and in experiment [2] was “inactive” throughout. Moreover, the activity, negative = inhibition in experiment [6] (at 38 µM (top of the series)) is -20.1% (inactive). The Potency in experiment [7] was > 46 µM (inactive); in experiment [8] it was > 46 µM (inactive); in [18], 3.98 µM (active). Besides, the compound was called inactive in [13] and in [14]. In addition, the max response in experiment [15] (setting [20]) was 8.79%; in experiment [15] (setting [21]) it was 9.53%.
Turning to `CC(C)NC[C@@H](O)COc1ccc(CCOCC2CC2)cc1`, the activity change, negative = inhibition in experiment [3] (at 17.2 µM (top of the series)) is -7.61% (inactive); in experiment [3] (at 38 µM (top of the series)), 1.38% (inactive); in [5] (at 17.2 µM (top of the series)), -13.9% (inactive); in [5] (at 38 µM (top of the series)), 5.51% (inactive); in experiment [15] (at 25.7 µM (top of the series)), -3.72% (inactive); in experiment [15] (at 57.5 µM (top of the series)), 3.94% (inactive). The Potency in experiment [4] was 15.8 µM (active) and 12.6 µM (active) and inactive; in experiment [7], > 46 µM (inactive) and > 20.6 µM (inactive); in [8], > 46 µM (inactive) and > 20.6 µM (inactive); in experiment [18] it was 0.631 µM (active). The values for the activity, negative = inhibition in experiment [6] (at 17.2 µM (top of the series)) and in experiment [6] (at 38 µM (top of the series)) were 9.37% (inactive) and 21.1% (inactive), respectively. Moreover, the Potency entry in experiment [9], in experiment [10], in experiment [11], in [12], in experiment [16] and in experiment [17] was “inactive” in each case. The Potency result in [1] and in experiment [2] was “inactive” each time. The call in experiment [13] and in experiment [14] was inactive. In addition, the max response in experiment [15] (setting [20]) is 2.99% and 8.52%; in [15] (setting [21]), -0.358% and 14.4%.
With `CC(C)C(N)C(=O)O` (stereo not drawn), the Potency entry in [1] and in [2] was “inactive” in each case.
On to `CC(O)[C@@H](N)C(=O)O` (stereo partly drawn), for which the Potency entry in experiment [1] and in experiment [2] was “inactive” each time.
On to `COc1ccc(CC(N)C(=O)NC2C(O)[C@H](n3cnc4c(N(C)C)ncnc43)O[C@@H]2CO)cc1` (stereo partly drawn), for which the Potency result in experiment [1] and in experiment [2] was “inactive” throughout.
Take `Cc1cc(=O)oc2cc(NC(=O)C(CCCCN)NC(=O)C(CC3CCCCC3)NC(=O)OCC3c4ccccc4-c4ccccc43)ccc12` (stereo not drawn) (Fmoc-[Cha]-Lys-{AMC}; configuration not given here): the Potency in experiment [1] was 18.9 µM (active). Moreover, in experiment [2], the Potency result was “inactive”.
Turning to `CC(N)=NCCCC[C@H](N)C(=O)O`, the activity change, negative = inhibition is -1.14% (inactive) in [3] (at 38 µM (top of the series)), -3.86% (inactive) in [5] (at 38 µM (top of the series)) and -4.89% (inactive) in experiment [15] (at 57.5 µM (top of the series)). Also, the Potency result in experiment [4] is “inactive and 39.8 µM (active)”; in [7] it was > 46 µM (inactive); in [8], > 46 µM (inactive). Besides, the activity, negative = inhibition in experiment [6] (at 38 µM (top of the series)) is -14% (inactive). Also, the Potency entry in experiment [9], in [10], in experiment [18], in [11], in experiment [12] and in [16] was “inactive” in each case. The Potency result in experiment [17], in experiment [1] and in [2] was “inactive” throughout. Moreover, the compound was classed as inactive in experiment [13] and in experiment [14]. Besides, the max response in experiment [15] (setting [20]) is -8.18%; in [15] (setting [21]), -10.8%.
